In PubChem BioAssay (EPA / NIEHS) one finds outcome and AC50 data, which are given here for 29 compounds.

“And” between values parts separate entries of the source, which are not always exact repeats. Identical values can stand only once. Records with an inconclusive call do not appear. The source made the active and inactive calls. How the source made its calls, unless noted: active means hit-call score of the fitted dose curve at least 0.9, where 1 is the maximum; inconclusive means response in the unintended direction; inactive means score below 0.9.

As usually defined, the AC50 is the concentration at which the activity in the assay is half-maximal.

Assay [1] can be described thus: Tanguay_ZF_120hpf_TRUN_legacy: (Legacy) Oregon State University Tanguay Lab 120 Hour Post-fertilization zebrafish Assay for Truncated Body (AID 2283655). Summed up:
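Single dechorionated zebrafish embryos received test chemical from 6 hpf in 0.64% DMSO, kept at 28C. At 120 hpf, brightfield inspection noted any truncated body.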

A short description of assay [2]: Tanguay_ZF_120hpf_NC_legacy: (Legacy) Oregon State University Tanguay Lab 120 Hour Post-fertilization zebrafish Assay for Notochord and Tail Malformation (AID 2283656). Summed up:
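Dechorionated 5D zebrafish, 1/well from 6 hpf; static exposure to 120 hpf, 28C, sealed, dark; final DMSO 0.64% v/v. NC scored binary (present/absent); dead embryos not scored. Fit vs DMSO baseline, gain direction.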

Assay [3] can be described thus: Tanguay_ZF_120hpf_TR_legacy: (Legacy) Oregon State University Tanguay Lab 120 Hour Post-fertilization zebrafish Assay for Touch Response (AID 2283667). Summed up:
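Tropical 5D wild-type zebrafish embryos statically exposed to 120 hpf at 28°C, sealed and dark-covered, 0.64% DMSO final; touch response scored as present/absent by brightfield microscopy at 120 hpf. Trimethyltin chloride 5 uM positive control; dead embryos not scored.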

Assay [4] is described as follows: Tanguay_ZF_120hpf_SWIM_legacy: (Legacy) Oregon State University Tanguay Lab 120 Hour Post-fertilization zebrafish Assay for Swim Bladder Malformation (AID 2283654).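 Further: swim bladder malformation in each larva scored yes or no under brightfield.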 Summed up: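 Dechorionated wild-type Tropical 5D zebrafish embryos, one per well from 6 hpf, were statically exposed at 28C until 120 hpf in 0.64% DMSO. Swim bladder malformation scored as present/absent by brightfield microscopy; not scored in dead larvae.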

Assay [5] has as its system Thyroperoxidase (TPO), gene 54314. In words: CCTE_Simmons_AUR_rTPO: CCTE's Amplex UltraRed Assay for Thyroperoxidase (TPO) Inhibition, Simmons Lab (AID 2283662).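 On AC50: potency for loss of signal meaning inhibition of peroxidase activity.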 Summed up:
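Rat thyroid microsomal TPO + 25 uM AUR in 200 mM K phosphate; cpd 5 nM–87.5 uM [final], 8 conc, 0.5% DMSO; 300 uM H2O2 starts rxn; 37C dark 30 min; endpoint FI 544/590 nm; n=3.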

A short description of assay [6]: CCTE_Simmons_CellTiterGLO_HEK293T: Viability Assessment in CCTE's Assays for Thyroperoxidase (TPO) Inhibition, Simmons Lab (AID 2283665).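 On AC50: cells exposed to compound for 24 h before readout; actives reduce ATP signal below DMSO vehicle meaning cytotoxicity.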 The procedure, abridged:
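Cytotoxicity counter-screen: human HEK293T cells in low-serum (1% FBS) medium receive test chemical, 5 nM to 87.5 uM final, for 24 h; ATP is quantified by luciferase luminescence.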
(In ATP-based viability assays light output follows the ATP content of the culture.)

Read-out in assay [7]: kallikrein-3 (KLK3), KLK3 (gene 354)
Kind of assay: LTEA_HepaRG_KLK3: Life Technologies and Expression Analysis (LTEA) Assay for kallikrein-3 (KLK3) using HepaRG (AID 2283652; active means hit-call score of the fitted dose curve at least 0.9, where 1 is the maximum; inactive means score below 0.9). The conditions noted are these: mRNA level, 48 h; actives raise or lower the signal. The procedure, abridged: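 Differentiated human HepaRG cells in serum-free induction medium exposed 48 h in duplicate, eight-point half-log series from 100 uM in 0.5% DMSO. KLK3 mRNA by qRT-PCR, normalised to ACTB, GAPDH, POLR2A; bidirectional fit versus DMSO.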

Read-out in assay [8]: solute carrier (SLC22A6), SLC22A6 (gene 9356)
Kind of assay: LTEA_HepaRG_SLC22A6: Life Technologies and Expression Analysis (LTEA) Assay for solute carrier (SLC22A6) using HepaRG (AID 2283653; active means hit-call score of the fitted dose curve at least 0.9, where 1 is the maximum; inactive means score below 0.9). The conditions noted are these: mRNA level, 48 h; actives raise or lower the signal. The procedure, abridged: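 Gene-expression endpoint in HepaRG hepatic cells: duplicate 8-point concentration-response, highest 100 uM, 48 h treatment in serum-free medium with 0.5% DMSO. SLC22A6 expression measured by qRT-PCR, normalised to ACTB/GAPDH/POLR2A.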

Read-out in assay [9]: solute carrier (SLC10A1), SLC10A1 (gene 6554)
In words: LTEA_HepaRG_SLC10A1: Life Technologies and Expression Analysis (LTEA) Assay for solute carrier (SLC10A1) using HepaRG (AID 2283657; active means hit-call score of the fitted dose curve at least 0.9, where 1 is the maximum; inactive means score below 0.9). The following applies: mRNA level, 48 h; actives raise or lower the signal. Summed up:
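HepaRG cells (single lot) exposed 48 h in serum-free induction medium, 8-point half-log series from 100 uM top in 0.5% DMSO, duplicate. SLC10A1 mRNA by qRT-PCR normalised to ACTB, GAPDH, POLR2A; bidirectional fit versus DMSO.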

Read-out in assay [10]: matrix metalloproteinase-1 (MMP1), MMP1 (gene 4312)
In words: LTEA_HepaRG_MMP1: Life Technologies and Expression Analysis (LTEA) Assay for matrix metalloproteinase-1 (MMP1) using HepaRG (AID 2283658; active means hit-call score of the fitted dose curve at least 0.9, where 1 is the maximum; inactive means score below 0.9). The conditions noted are these: mRNA level, 48 h; actives raise or lower the signal. Summed up: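 In this screen, human liver HepaRG cultures receive each chemical in duplicate for 48 h (top 100 uM, 0.5% DMSO). MMP1 expression is then quantified by TaqMan qRT-PCR with ACTB/GAPDH/POLR2A normalization.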

Take `CCCCC(CC)COC(=O)CCCCC(=O)OCC(CC)CCCC` (configuration not stated): the result in assay [1], in assay [2] and in assay [3] was inactive.
`CCCCCCC(=O)O`: the result in assay [4], in [2] and in [3] was inactive.
Consider `CN1CCN(c2ccccc2/C=C2\SCCN(c3ccc(Cl)c(Cl)c3)C2=O)CC1`, for which the compound was called inactive in assay [1], in assay [2] and in assay [5]. For the same compound, the AC50 in assay [6] is 9.55 µM (active).
`C=C(C)C(=O)OCCC(F)(F)C(F)(F)C(F)(F)C(F)(F)C(F)(F)C(F)(F)F`: the compound was classed as inactive in assay [7], in [8], in assay [1], in assay [2], in [9] and in assay [10]. In addition, the outcome in assay [3] was inactive.
Regarding `CCCCCCCCCCCCc1ccccc1S(=O)(=O)O`, the compound was called inactive in assay [1], in [2] and in assay [3]. Besides, the AC50 in assay [5] was 37.3 µM (active); in assay [6], 33.9 µM (active).
Consider `OC1CCC(C2CCCCC2)CC1` (configuration not stated), for which the result in [4], in [1] and in assay [3] was inactive.
In the case of `CCCOc1sc(C(=O)N2CCC(c3cc(CN)ccc3F)CC2)c(C)c1Br`, the compound was classed as inactive in [1].
For `NC(=O)N(O)[C@@H]1C=C[C@H](Oc2cccc(Oc3ccc(F)cc3)c2)C1`, the call in assay [4], in assay [1], in assay [2] and in assay [3] was inactive. The figures for the AC50 in [5] and in [6] were 6.75 µM (active) and 33.1 µM (active), respectively.
For `CC1=C(/C=C/C(C)=C/C=C/C(C)=C/C(=O)O)C(C)(C)CCC1`, the concentration at half-maximal activity (AC50) was 0.168 µM (active) in assay [1], 0.272 µM (active) in [2], 25 µM (active) in assay [5] and 0.0914 µM (active) in assay [3].
In the case of `O=C(O)c1ccccc1C(c1ccc(O)cc1)c1ccc(O)cc1`, the call in assay [4], in assay [1], in assay [2], in assay [6] and in assay [3] was inactive. The AC50 in [5] is 4.26 µM (active).
For `CCC(=C(c1ccc(O)cc1)c1ccc(OCCN(C)C)cc1)c1ccccc1`, the outcome in [1], in [2] and in assay [3] was inactive. For the same compound, the AC50 in [5] was 9.22 µM (active) and 8.64 µM (active); in assay [6], 8.78 µM (active) and 3.78 µM (active).
Regarding `ClC1=C(Cl)C(Cl)(Cl)C(Cl)=C1Cl`, the outcome in assay [7], in [8], in assay [1], in assay [2], in assay [9] and in assay [10] was inactive.
Take `CCCCCCCCCCCCN1CCCC1=O`: the AC50 in assay [1] was 34.7 µM (active); in assay [5], 17.4 µM (active); in assay [6] it was 14.9 µM (active). For the same compound, the call in assay [2] and in [3] was inactive.
For `COCC(C)O` (configuration not stated), the call in assay [4], in assay [1] and in assay [3] was inactive.
In the case of `C[C@@H]1C[C@H]2[C@@H]3CCC4=CC(=O)C=C[C@]4(C)[C@@]3(F)[C@@H](O)C[C@]2(C)[C@@]1(O)C(=O)COP(=O)(O)O`, the compound was called inactive in assay [4], in assay [1], in [2] and in assay [3].
Regarding `Oc1cc2ccccc2c2ccccc12`, the AC50 in assay [4] was 10.3 µM (active); in [1] it was 38.3 µM (active); in assay [5] it was 1.72 µM (active); in assay [6], 1.4 µM (active); in assay [3] it was 38.8 µM (active). For the same compound, the compound was classed as inactive in assay [2].
Turning to `CC#C[C@]1(O)CC[C@H]2[C@@H]3CCC4=CC(=O)CCC4=C3[C@@H](c3ccc(N(C)C)cc3)C[C@@]21C`, the outcome in [4] and in assay [2] was inactive. Besides, the AC50 in assay [5] was 4.74 µM (active); in assay [6], 17.7 µM (active); in [3], 11.7 µM (active).
`O=C(OCCOCCOC(=O)c1ccccc1)c1ccccc1`: the result in assay [7], in assay [8], in assay [1], in assay [9], in assay [10] and in assay [3] was inactive.
With `CCCOC(=O)c1ccc(O)cc1`, the AC50 in [4] is 10.6 µM (active); in [1], 32.9 µM (active); in [3], 41.5 µM (active). Further, the compound was classed as inactive in assay [2].
Consider `Nc1cccc2c(N)cccc12`, for which the outcome in assay [1], in assay [2] and in assay [3] was inactive. For the same compound, the AC50 in assay [5] was 2.06 µM (active); in assay [6] it was 30.1 µM (active).
As to `C#C[C@]1(O)CC[C@H]2[C@@H]3CCC4=CC(=O)CC[C@@H]4[C@H]3CC[C@@]21C`, the call in assay [8], in assay [1], in assay [2], in assay [10] and in [3] was inactive. The AC50 is 9.92 µM (active) in [9], 64.9 µM (active) in assay [5] and 66 µM (active) in [6].
Turning to `CCCCCCCCOC(=O)CCCCCCCCC(=O)OCCCCCCCC`, the call in [4], in assay [1], in [2] and in assay [3] was inactive.
For `Cc1cc(C)c(O)c(C)c1`, the compound was classed as inactive in assay [4], in assay [2], in assay [6] and in assay [3]. The AC50 in assay [5] is 5.53 µM (active).
Turning to `CCOC(=O)CC(O)(CC(=O)OCC)C(=O)OCC`, the compound was classed as inactive in [4], in assay [1], in [2] and in assay [3].
Turning to `CCCCC(CC)COC(=O)CCCCC(=O)OCc1ccccc1` (configuration not stated), the result in assay [4], in [1], in assay [2] and in [3] was inactive.
Take `CC(C)(C)c1ccc(O)c(C(C)(C)C)c1`: the compound was called inactive in [4], in assay [1], in assay [2] and in assay [3]. In addition, the AC50 is 13.6 µM (active) in assay [5] and 6.68 µM (active) in assay [6].
On to `CCN(CC)CCNc1ccc(CNC=O)c2sc3ccc(OC)cc3c(=O)c12`, for which the outcome in assay [4], in [1], in assay [2] and in assay [3] was inactive. Also, the concentration at half-maximal activity (AC50) in [5] is 24.9 µM (active); in [6], 22.1 µM (active).
Turning to `CC(O)CO` (configuration not stated), the result in assay [8], in [1], in assay [2], in assay [9], in assay [10] and in assay [3] was inactive.
For the compound `CC(C)(C)c1cc(C(C)(C)C)c(O)c(C(C)(C)C)c1`, the compound was classed as inactive in assay [8], in [1], in assay [2], in assay [9], in assay [10] and in assay [3]. In addition, the AC50 in assay [5] is 2.65 µM (active); in assay [6] it was 9.06 µM (active).
